Drawing on PubChem BioAssay AID2585 (National Center for Advancing Translational Sciences (NCATS), 2010), this text covers Potency and max response, negative = inhibition for 7 molecules.

Some of the results follow. Results filed as inconclusive are left out. Unmarked numbers belong to inactive results. Calls of active or inactive are those of the source. The call rests on the fitted dose curve; in most records, active means well fitted inhibition curve with a large enough effect; inconclusive means small, poorly fitted or top-dose-only effect; inactive means no such curve, though single readings can be large or run the other way.
On the % scale 0 is the no-effect control and ±100 the full control effect; potency means the concentration at half of the fitted maximal effect.

RecQ-like DNA helicase BLM (Homo sapiens), sequence (P54132 whole entry, looked up): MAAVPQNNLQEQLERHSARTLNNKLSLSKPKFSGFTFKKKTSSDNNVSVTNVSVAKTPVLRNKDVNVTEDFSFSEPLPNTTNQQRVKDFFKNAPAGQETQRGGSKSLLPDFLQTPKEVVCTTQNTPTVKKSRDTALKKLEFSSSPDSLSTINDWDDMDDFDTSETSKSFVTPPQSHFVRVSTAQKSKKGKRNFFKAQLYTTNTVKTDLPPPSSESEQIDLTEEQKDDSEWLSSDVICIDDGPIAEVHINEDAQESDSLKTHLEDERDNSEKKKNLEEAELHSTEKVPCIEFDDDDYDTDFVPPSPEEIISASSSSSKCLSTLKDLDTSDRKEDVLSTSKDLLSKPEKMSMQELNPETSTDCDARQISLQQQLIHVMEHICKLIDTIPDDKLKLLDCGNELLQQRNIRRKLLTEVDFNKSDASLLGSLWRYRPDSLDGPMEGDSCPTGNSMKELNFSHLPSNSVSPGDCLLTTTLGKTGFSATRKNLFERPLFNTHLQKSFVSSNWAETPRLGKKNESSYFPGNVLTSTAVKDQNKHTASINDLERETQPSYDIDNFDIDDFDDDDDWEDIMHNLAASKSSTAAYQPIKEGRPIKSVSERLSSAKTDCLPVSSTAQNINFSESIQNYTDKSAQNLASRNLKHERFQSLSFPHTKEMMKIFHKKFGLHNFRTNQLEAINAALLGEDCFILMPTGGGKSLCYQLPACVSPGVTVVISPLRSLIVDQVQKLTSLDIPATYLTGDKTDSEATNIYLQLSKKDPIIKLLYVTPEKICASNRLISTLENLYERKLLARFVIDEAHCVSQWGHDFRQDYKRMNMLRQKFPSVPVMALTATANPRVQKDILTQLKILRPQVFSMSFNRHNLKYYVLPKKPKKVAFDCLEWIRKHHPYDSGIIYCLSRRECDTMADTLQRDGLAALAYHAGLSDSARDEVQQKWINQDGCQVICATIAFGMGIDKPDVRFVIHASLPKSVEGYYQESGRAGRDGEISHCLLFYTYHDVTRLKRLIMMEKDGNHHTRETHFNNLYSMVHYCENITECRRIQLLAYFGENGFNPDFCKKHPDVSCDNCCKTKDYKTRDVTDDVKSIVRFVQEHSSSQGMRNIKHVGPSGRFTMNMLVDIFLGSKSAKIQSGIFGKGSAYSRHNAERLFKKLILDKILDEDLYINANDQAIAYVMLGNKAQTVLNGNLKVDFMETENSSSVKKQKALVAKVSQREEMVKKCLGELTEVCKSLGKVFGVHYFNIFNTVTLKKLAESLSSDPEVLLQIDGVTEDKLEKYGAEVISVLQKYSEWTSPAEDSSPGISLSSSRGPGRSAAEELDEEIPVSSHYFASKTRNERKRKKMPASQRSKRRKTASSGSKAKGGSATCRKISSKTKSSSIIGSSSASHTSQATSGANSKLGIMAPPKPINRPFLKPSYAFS

The assay addresses RecQ-like DNA helicase BLM (Homo sapiens) (UniProt P54132). Briefly: qHTS Confirmation Assay for Inhibitors of Bloom's syndrome helicase (BLM). Further: nearly all actives have a fitted effect of over 45% in size. Particulars: BLM DNA unwinding, fluorescence quenching, biochemical. An excerpt: Survival of cells and the faithful propagation of the genome depend on elaborate mechanisms of detecting and repairing DNA damage. Treatment of advanced cancer relies on radiation therapy or chemotherapy, which kill cancer cells by causing extensive DNA damage. It is often found, that cancer cells develop resistance to therapy through enhanced activity of DNA repair functions; this has led to an increased interest in developing drugs that interfere with DNA repair, which could sensitize cancer cells to conventional therapy. This validation qHTS assay pertains to human BLM, which is important in resolving abnormal DNA structures formed during replication or homologous recombination. Shutting down the expression of BLM leads to chromosomal instability and higher radiation sensitivity in cultured cells. The validation assay was a fluorescence quenching based kinetic qHTS for BLM Helicase DNA unwinding. The activity was measured as ATP-dependent separation of a 20-bp DNA duplex extended by 30-nt single-stranded tails (forked duplex). The forked DNA substrate was tagged with rhodamine fluorophore (carboxytetramethyl rhodamine, TAMRA) and BHQ-2 (Black Hole Quencher 2) dark quencher. Strand separation results in an increase in the fluorescence of TAMRA (excitation 525 nm, emission 598 nm). This substrate construct operates in a red-shifted region where very few compound library members have been noted to fluoresce (PubChem AIDs 593 and 594). An additional feature of the assay is the inclusion of 2.5 ug/ml poly (dIdC), to reduce interference by compounds such as DNA intercalators, a major source of false inhibitors. Assay Providers: Ian Hickson, University of Oxford Opher Gileadi, Structural Genomics Consortium, University of Oxford Screening Center PI: Austin, C.P. Screening Center: NIH Chemical Genomics Center [NCGC]
Three uL of reaction buffer (25 mM Tris-HCl (pH 8.0), 5 mM NaCl, 2 mM MgCl2, 1mM DTT, 0.01% Tween- 20, and 2.5 ug/ml poly(dI-dC), including enzyme (50 nM BLM), were dispensed into a 1536-well Greiner black assay plate via solenoid-valve based nanoliter dispensers. Compounds (23 nl each in columns 5-48) and control (23 nl each in column 2 as dose-response) were transferred via a Kalypsys pintool equipped with a 1536-pin array. The plates were incubated for 15 min at room temperature, and then 1 ul of substrates (200 nM DNA and 2 mM ATP, final concentrations) was added to start the reaction. The plate was transferred into a ViewLux high-throughput CCD imager where the reaction progress was measured in a discontinuous kinetic mode (two reads spaced 2 hours apart, with intermediate room temperature incubation of the covered assay plate) by using standard red-fluorescence optics (excitation filter 525 nm, emission filter 598 nm). Enzyme-free and vehicle (DMSO) controls were included for signal normalization.
For orientation: In qHTS, concentration-response curves come from the screen itself.
As for `CN(C(=O)COC(=O)c1cc(-c2ccco2)nc2ccccc12)C1CCS(=O)(=O)C1` (configuration not stated), the Potency was 18.2 µM (active). For `CS(=O)(=O)c1ccc2nc(NC(=O)c3ccc(Cl)nc3)sc2c1`, the max response, negative = inhibition is 0.0289%.

In the case of `C=C1c2cccc(OC)c2O[C@H](C(=O)OCC)[C@@H]1CCCCCC`, the max response, negative = inhibition was -13.8%. As for `Cc1ccc(-c2nc(SCc3ccc(Br)cc3)n3[nH]c(=O)cc3n2)cc1`, the Potency is 11.5 µM (active). On the same count and under the same terms, for `COc1ccc(-c2nc3c(c(SCC(=O)Nc4ccc(C(=O)O)cc4)n2)Cc2ccccc2O3)cc1` the value was 5.13 µM (active). `Oc1ccc(N=Cc2sc3ccccc3c2Cl)cc1`: the max response, negative = inhibition was -10.8%. As to `CC(C)(O)c1ccccc1CC[C@H](SCC1(CC(=O)O)CC1)c1cccc(/C=C/c2ccc3ccc(Cl)cc3n2)c1`, the Potency was 54.1 µM (active).
